Reference: PubChem BioAssay (NCI)
Values joined by “and” are separate entries in the source; they are usually repeats but may differ in a detail not shown here. Equal entries are not always repeated. About 79,000 compounds went through this panel and 15% of them were active in at least one assay; those are over-represented in the sample as a whole. Values without a mark were called inactive. Active and inactive are the calls of the source. No stated cut-off is given here; in the data, active means growth inhibition above about 70%; inactive means the rest.

What was measured:
[1] = NCI Yeast Anticancer Drug Screen. Data for the rad50 strain (AID 155);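 further: 0% = growth of vehicle-only cultures of the same strain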; details: S. cerevisiae rad50 strain growth inhibition; at 50.0 µM; hits give high values
Method in brief: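 Growth of the mutant yeast was measured after compound exposure and referenced to vehicle-treated cultures.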

[2] = NCI Yeast Anticancer Drug Screen. Data for the mec2-1 strain (AID 157); details: S. cerevisiae mec2-1 strain, at 50.0 µM, hits give high values
Method in brief: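 mec2-1 yeast strain, carrying an alteration in DNA damage repair or cell cycle control, was exposed to compounds; growth inhibition was measured relative to vehicle-treated controls.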

[3] = NCI Yeast Anticancer Drug Screen. Data for the sgs1 mgt1 strain (AID 161);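 further: 0% = growth of cultures given vehicle only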; details: S. cerevisiae sgs1 mgt1 strain, at 50.0 µM, hits give high values
Method in brief: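 Growth of a repair-deficient yeast mutant was monitored after compound treatment and expressed as inhibition relative to vehicle-treated cultures.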

[4] = NCI Yeast Anticancer Drug Screen. Data for the cln2 rad14 strain (AID 165);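 further: 0% = growth equal to vehicle treated cultures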; details: S. cerevisiae cln2 rad14 strain, at 50.0 µM, hits give high values
Method in brief: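 Yeast carrying cln2 and rad14 alterations (cell cycle control and DNA damage repair) were exposed to compounds. Growth inhibition was measured against vehicle-treated controls.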

[5] = NCI Yeast Anticancer Drug Screen. Data for the bub3 strain (AID 167); details: S. cerevisiae bub3 mutant strain, at 50.0 µM, hits give high values
Method in brief: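 Whole-cell yeast assay. The mutant strain was incubated with compounds, and growth inhibition was determined by comparison with vehicle-treated cells.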

[6] = NCI Yeast Anticancer Drug Screen. Data for the mlh1 rad18 strain (AID 175); details: S. cerevisiae mlh1 rad18 strain growth inhibition; at 50.0 µM; hits give high values
Method in brief: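 Growth inhibition of the yeast strain was measured after compound exposure and expressed relative to vehicle-treated controls. The strain carries defined defects in DNA damage repair.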

| SMILES | growth inhibition [1] | growth inhibition [2] | growth inhibition [3] | growth inhibition [4] | growth inhibition [5] | growth inhibition [6] |
| --- | --- | --- | --- | --- | --- | --- |
| C1CC[N-]CC1.CC(=N\O)/C(C)=N/O.CC(=N\O)/C(C)=N/O.N#C[CH-]CC#N.[Co+2] | 31.4% | 19.2% | 25.3% | -19.4% | 28.5% | 38.9% |
| N#CC(C#N)c1ccccc1 | 29.1% | 2.6% | 3.5% | -4.05% | 8.75% | 1.2% |
| c1ccc(CCN2CCOCC2)nc1 | 17.3% | 1.6% | -8.95% | 52% | 4.55% | 3.85% |
| CN1C[C@H]2[C@@H](C1=O)[C@H](c1ccccc1)ON2C | -16.4% | -55.2% | -34% | 13.6% | 5.85% | -1.85% |
| O=[N+]([O-])c1ccc(/C=N\NP(Br)(c2ccccc2)(c2ccccc2)c2ccccc2)cc1 | 15.4% | 0.3% | 26.9% | 3.95% | -2.5% | 4.75% |
| N.N.N.N.O=C([O-])C(=O)O.O=C([O-])C(=O)[O-].[Co+3] | -2.9% | 1.5% | -10.6% | 13.6% | 11.9% | -11.6% |
| CCC(Br)C(=O)O (stereo not given) | 26.6% | -4.3% | -0.3% | -22.5% | 24.4% | 24.8% |
| CCOC(=O)C(=O)C1CCNC1=O (stereo not given) | 9.2% | 3.35% | -4.45% | -0.25% | -3.65% | 24.5% |
| C1CN([PH+](N2CC2)N2CC2)CCO1.[C-]#[O+].[C-]#[O+].[C-]#[O+].[C-]#[O+].[C-]#[O+].[Mo] | -17.9% | -1.7% | -7.3% | -31.4% | 3.9% | 3.95% |
| COP(=O)(NC(C)=O)OC | 11.6% | -14.7% | -4.5% | -45.8% | -10.5% | -1.55% |
| Cc1cc(Cl)ccc1N | 32.4% | 6.1% | 0.65% | 12.2% | 24.4% | 21.4% |
| CN(C)P(=O)(N(C)C)N(C)CO | 6.35% | 6.05% | 25.4% | 7.35% | 18.2% | 4.6% |
| OCCBr | -2.95% | -7.7% | -4.65% | -1.05% | -0.7% | -17.9% |
| CC(N)c1ccccc1 (stereo not given) | -5.95% and 39.2% | -6.55% and 3% | 11% and 28% | -23.1% and 17.1% | -10.3% and 38.8% | 2.8% and 37.6% |
| [Cl][Pt][Cl].[NH-]NC(=O)c1ccncc1 | 8.65% | 5.8% | -3.55% | -17.1% | 2.35% | -2% |
| Brc1ccc2nncc(N3CC3)c2c1 | -13.2% | -16.6% | 4.55% | 8.5% | -9.3% | -20.6% |
| O=[As](O)(O)c1ccc2nc3cc([As](=O)(O)O)ccc3nc2c1 | -11.1% | -3% | -20.4% | 3.8% | 2.35% | -30.9% |
| CCCCC(CC)C(=O)O (stereo not given) | -12.6% and 33.9% | -0.3% and 11.5% | -1.65% and -1.3% | 0.2% and 6% | -13.7% and 6.6% | -10.7% and 7% |
| CC(Cl)CN(CC(C)Cl)c1ccc(-c2ccccc2)cc1 (stereo not given) | 5.25% | -13.8% | 12.7% | 18% | -5% | -30.9% |
| CC(C)(CBr)COP1(=O)NCC(C)(C)CO1 (stereo not given) | 13.7% | -3.7% | 3.85% | 20.4% | 4.2% | 10.8% |
| CCCCN1CCC2(CC1)COCc1ccccc12 | 57.2% | 34.3% | 42% | 28.7% | 54.9% | 44.1% |
| O=NN1CCOC1=NC1CCCCC1 | -3.65% | -12.2% | -11.2% | -63% | -22.7% | -9% |
| COc1cc(C2CNCc3cc(OC)c(O)cc32)ccc1O (stereo not given) | 0.05% | -7.1% | -11.1% | -17.8% | -9.85% | 1.2% |

| SMILES | growth inhibition [1] | growth inhibition [2] | growth inhibition [3] | growth inhibition [4] | growth inhibition [5] | growth inhibition [6] |
| --- | --- | --- | --- | --- | --- | --- |
| CC[CH2][Sn](=[O])[CH2]c1ccccc1 | 11.9% | 24.6% | 13.6% | 8.9% | 17.5% | -44.5% |
| CC(C)C(=O)OCC1CCCN2CCCCC12 (stereo not given) | 26.9% | 26.4% | 11.9% | 19.2% | 30.3% | -35.2% |
| Cc1cccc(N2C(=O)C3C(C2=O)C2(Cl)C(Cl)=C(Cl)C3(Cl)C2(Cl)Cl)c1C (stereo not given) | 88.2% (active) | 48.6% | 50.5% | 57% | 65.6% | 56% |
| CCOC(=O)C1=C(C)N2CCCOC2(C)C(C(=O)OC)C1c1cccc([N+](=O)[O-])c1 (stereo not given) | 38% | 10.8% | -6.5% | 18.5% | -34.6% | 27.8% |
| Cc1c2n(c3ccccc13)CC1CON(C)C21 (stereo not given) | -14.4% | -11.5% | -8.95% | -1.3% | -31.4% | -19.9% |
| C1CN1[PH+](N1CC1)N1CC1.[C-]#[O+].[C-]#[O+].[C-]#[O+].[C-]#[O+].[C-]#[O+].[Cr] | -5.55% | -4.65% | -0.75% | -11.8% | 2.4% | -17.3% |
| O=c1oc2ccccc2c(O)c1C(c1cnc2ccccc2c1)c1c(O)c2ccccc2oc1=O | 33.4% | 40.2% | 12.7% | 26.2% | -5.7% | 47% |
| CCC[N+](CCC)(CCC)CCC.[Ni+2].[SH2+]C([SH2+])=Nc1ccccc1.[SH2+]C([SH2+])=Nc1ccccc1 | 24.1% | 18.9% | 9.6% | -20.9% | 4.7% | 30.1% |
| C[C@]12CCC(=O)C=C1CC[C@H]1[C@@H]3CCC(=O)[C@@]3(C)CC[C@@]12F | -2.35% | -6.1% | 2.25% | -31.8% | -3.7% | -5.75% |
| CO[C@H]1C=C[C@@]23c4cc5c(cc4CO[C@]2(O)CN(C)[C@H]3C1)OCO5 | -16.2% | -1.35% | -10.8% | -1.35% | 1.8% | -41% |
| CC1CCC2[S][Sn]3([NH]C2C1)[NH]C1CC(C)CCC1[S]3 (stereo not given) | 97% (active) | 96.5% (active) | 99.1% (active) | 95.8% (active) | 98.2% (active) | 96.5% (active) |
| O=C(O)C(=O)Cc1ccc2c(c1)OCO2 | -3.8% | -19.3% | -28.6% | -32.9% | -20.2% | 0.5% |
| CCCCN(CCCC)CC(=O)c1ccc(Br)cc1 | 7.05% | 2.5% | 20.2% | -24.4% | 18% | 27.6% |
| Nc1ccc([N+](=O)[O-])cc1Cl | 11.8% | -7.3% | 45.2% | 19% | 12.9% | 34% |
| C[N+](C)(C)Cc1ccc2ccccc2c1Br | 30.3% | 7.05% | 10.2% | 10.3% | 0.2% | 20.6% |
| CC1C(C(=O)c2ccc(-c3ccccc3)cc2)N1C(C)(C)C (stereo not given) | -10.4% | 10.2% | 7.75% | 23.4% | 1.15% | -11.8% |
| CNC(=O)c1cc(N(CCCl)CCCl)c([N+](=O)[O-])cc1[N+](=O)[O-] | -3.15% | -17.5% | -6.05% | 10% | -3.15% | 19.4% |
| O=NN(O)c1ccccc1.O=NN(O)c1ccccc1.[Mn+2] | 4.85% | 0.15% | 13.1% | -46.5% | -4.3% | 3.85% |
| CCOP(=O)(OCC)C(C#N)OC(C)(C)C (stereo not given) | 4.4% | 20.4% | 12.2% | -0.25% | 10.3% | 2.35% |
| Oc1cc(Br)c(O)c(Br)c1 | 10.3% | 42.8% | 29.9% | -11% | 36.4% | 41.8% |
| Nc1[nH]c(=S)[nH]c(=O)c1Cn1ccnc1 | -20.4% | 0.8% | -23.4% | -17.1% | -11.2% | -33.8% |
| NNc1c(C(N)=O)c2c(N)ncnc2n1C1OC(CO)C(O)C1O (stereo not given) | -0.6% | 37.8% | 4.9% | 10.5% | 4.55% | 19.9% |
